Binding signal data for one sequence are collected here from paper PMC7862700, “An all-to-all approach to the identification of sequence-specific readers for epigenetic DNA modifications on cytosine”.

Common to all, as to assay: DAPPL (digital affinity profiling via proximity ligation, sequencing); 10 mM Tris-HCl pH 7.5, 50 mM NaCl, 1 mM DTT, 4% glycerol, room temperature, 30 min; GST-TFs on glutathione beads, 16-mer random dsDNA library, 0.1% formaldehyde crosslink after washing; high values mean tight binding
Conditions in all cases: protein: recombinant; tags: N-terminal GST; dsDNA, one strand shown

One test addresses T1, FLI1 (Homo sapiens, UniProt Q01543 1-452).
T1 sequence: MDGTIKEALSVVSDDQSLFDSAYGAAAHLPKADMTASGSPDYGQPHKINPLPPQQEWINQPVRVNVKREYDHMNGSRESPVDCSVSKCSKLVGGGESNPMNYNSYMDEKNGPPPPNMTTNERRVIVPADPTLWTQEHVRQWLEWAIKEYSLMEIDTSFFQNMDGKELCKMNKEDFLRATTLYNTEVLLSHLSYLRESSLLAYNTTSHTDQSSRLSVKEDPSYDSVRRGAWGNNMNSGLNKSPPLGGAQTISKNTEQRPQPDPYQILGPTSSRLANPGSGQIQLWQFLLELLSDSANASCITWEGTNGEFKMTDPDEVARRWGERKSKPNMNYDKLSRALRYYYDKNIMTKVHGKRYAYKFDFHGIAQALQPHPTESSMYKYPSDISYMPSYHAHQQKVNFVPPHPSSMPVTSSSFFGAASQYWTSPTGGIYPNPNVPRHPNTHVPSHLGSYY
The essentials:
(§1)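 Each value of binding signal is a hexamer's read frequency for a factor divided by the same hexamer's frequency in the tag-only sample. Barcoded, bead-captured GST fusions of human transcription factors made in yeast were pooled with that sample and incubated with 200 nmole of a random double-stranded 16-mer DNA library in Tris/NaCl/DTT/glycerol buffer at room temperature for 30 min. Washing, 0.1% formaldehyde crosslinking, proximity ligation, PCR and Illumina NextSeq500 sequencing followed.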

Another test deals with T2, ELK1 (Homo sapiens, UniProt P19419 1-428).
T2 sequence: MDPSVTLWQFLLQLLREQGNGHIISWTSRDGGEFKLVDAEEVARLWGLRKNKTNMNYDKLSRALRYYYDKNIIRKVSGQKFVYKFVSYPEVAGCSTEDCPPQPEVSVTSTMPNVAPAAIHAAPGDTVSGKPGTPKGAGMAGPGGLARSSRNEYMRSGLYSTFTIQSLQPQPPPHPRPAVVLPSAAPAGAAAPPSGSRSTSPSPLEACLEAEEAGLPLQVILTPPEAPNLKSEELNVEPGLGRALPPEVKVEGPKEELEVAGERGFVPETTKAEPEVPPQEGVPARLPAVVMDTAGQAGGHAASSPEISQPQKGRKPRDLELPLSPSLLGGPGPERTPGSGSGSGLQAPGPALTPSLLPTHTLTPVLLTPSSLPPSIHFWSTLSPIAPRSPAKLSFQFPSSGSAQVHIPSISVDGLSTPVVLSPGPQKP
The procedure, abridged: as §1

A further test has as its target T3, GABPA (Homo sapiens, UniProt Q06546 1-454).
T3 sequence: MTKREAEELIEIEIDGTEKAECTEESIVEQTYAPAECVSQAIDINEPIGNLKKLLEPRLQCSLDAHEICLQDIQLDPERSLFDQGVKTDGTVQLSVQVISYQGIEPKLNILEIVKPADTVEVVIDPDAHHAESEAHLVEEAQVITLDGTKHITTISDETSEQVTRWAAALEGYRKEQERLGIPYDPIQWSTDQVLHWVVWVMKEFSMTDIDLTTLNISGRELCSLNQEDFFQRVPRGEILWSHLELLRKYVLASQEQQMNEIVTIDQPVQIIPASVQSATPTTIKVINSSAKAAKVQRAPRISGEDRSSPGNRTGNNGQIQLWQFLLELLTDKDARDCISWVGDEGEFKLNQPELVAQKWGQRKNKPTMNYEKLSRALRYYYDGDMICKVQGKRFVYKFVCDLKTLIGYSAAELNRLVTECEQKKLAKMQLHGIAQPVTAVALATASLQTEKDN
The essentials: as §1

The next test concerns the target T4, ERG (Homo sapiens, UniProt P11308 1-479).
T4 sequence: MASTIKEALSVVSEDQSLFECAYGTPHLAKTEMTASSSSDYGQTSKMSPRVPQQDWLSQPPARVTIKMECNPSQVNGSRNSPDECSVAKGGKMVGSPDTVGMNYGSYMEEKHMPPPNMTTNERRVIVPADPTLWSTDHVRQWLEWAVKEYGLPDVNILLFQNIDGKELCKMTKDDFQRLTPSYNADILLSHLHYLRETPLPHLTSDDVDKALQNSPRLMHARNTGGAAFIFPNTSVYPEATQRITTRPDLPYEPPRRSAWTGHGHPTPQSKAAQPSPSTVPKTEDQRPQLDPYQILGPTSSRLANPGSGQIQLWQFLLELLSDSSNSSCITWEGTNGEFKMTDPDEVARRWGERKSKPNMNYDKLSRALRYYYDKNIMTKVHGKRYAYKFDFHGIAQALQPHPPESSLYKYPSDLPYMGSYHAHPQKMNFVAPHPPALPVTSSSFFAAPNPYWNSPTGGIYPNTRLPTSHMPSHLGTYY
The essentials:
as §1

A further test has as its target ELF1 (Homo sapiens, UniProt P32519 1-619). The procedure, abridged: as §1
Another test has as its target T5, EHF (Homo sapiens, UniProt Q9NZC4 1-300).
T5 sequence: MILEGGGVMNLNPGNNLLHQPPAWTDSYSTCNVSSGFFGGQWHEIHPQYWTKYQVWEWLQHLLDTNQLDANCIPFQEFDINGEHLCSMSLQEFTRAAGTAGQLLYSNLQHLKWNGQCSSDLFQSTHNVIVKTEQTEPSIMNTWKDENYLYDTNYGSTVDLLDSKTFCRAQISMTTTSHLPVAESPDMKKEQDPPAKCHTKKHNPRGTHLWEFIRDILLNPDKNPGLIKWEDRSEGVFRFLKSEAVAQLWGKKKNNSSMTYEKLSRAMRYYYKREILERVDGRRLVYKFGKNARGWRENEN
The essentials:
as §1

In the next test the target is SPI1 (Homo sapiens, UniProt P17947 1-270). The essentials: as §1
In a further test the target is SPIB (Homo sapiens, UniProt Q01892 1-262). The procedure, abridged: as §1
Chain of SPIB (Q01892 whole entry): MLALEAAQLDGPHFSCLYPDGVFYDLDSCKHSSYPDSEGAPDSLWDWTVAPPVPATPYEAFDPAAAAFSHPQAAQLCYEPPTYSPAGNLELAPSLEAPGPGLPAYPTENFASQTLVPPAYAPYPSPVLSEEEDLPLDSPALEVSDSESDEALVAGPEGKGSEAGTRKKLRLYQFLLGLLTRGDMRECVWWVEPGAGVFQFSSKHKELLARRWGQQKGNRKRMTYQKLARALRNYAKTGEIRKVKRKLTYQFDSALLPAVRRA
The target in a further test is T6, ELK3 (Homo sapiens, UniProt P41970 1-407).
T6 sequence: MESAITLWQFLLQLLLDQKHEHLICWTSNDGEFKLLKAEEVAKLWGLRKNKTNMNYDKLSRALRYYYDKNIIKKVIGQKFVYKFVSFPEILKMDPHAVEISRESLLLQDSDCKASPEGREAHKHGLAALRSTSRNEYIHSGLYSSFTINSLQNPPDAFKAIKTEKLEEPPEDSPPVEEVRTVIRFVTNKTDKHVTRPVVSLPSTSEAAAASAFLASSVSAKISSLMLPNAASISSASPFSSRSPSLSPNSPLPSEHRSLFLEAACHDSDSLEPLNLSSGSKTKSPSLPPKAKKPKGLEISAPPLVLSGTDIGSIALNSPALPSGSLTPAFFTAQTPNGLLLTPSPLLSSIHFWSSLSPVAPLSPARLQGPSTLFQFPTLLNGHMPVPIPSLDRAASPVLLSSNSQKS
The essentials: as §1

A further test concerns the target T7, FEV (Homo sapiens, UniProt Q99581 1-238).
T7 sequence: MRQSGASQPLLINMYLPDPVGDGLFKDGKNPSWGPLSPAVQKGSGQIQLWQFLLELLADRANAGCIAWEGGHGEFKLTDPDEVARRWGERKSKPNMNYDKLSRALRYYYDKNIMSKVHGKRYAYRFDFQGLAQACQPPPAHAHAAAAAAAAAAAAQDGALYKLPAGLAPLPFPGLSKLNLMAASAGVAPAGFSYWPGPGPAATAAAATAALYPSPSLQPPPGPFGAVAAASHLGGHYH
The procedure, abridged: as §1

Another test addresses ETV5 (Homo sapiens, UniProt P41161 1-510). The procedure, abridged:
as §1

Another test addresses T8, SPIC (Homo sapiens, UniProt Q8N5J4 1-248).
T8 sequence: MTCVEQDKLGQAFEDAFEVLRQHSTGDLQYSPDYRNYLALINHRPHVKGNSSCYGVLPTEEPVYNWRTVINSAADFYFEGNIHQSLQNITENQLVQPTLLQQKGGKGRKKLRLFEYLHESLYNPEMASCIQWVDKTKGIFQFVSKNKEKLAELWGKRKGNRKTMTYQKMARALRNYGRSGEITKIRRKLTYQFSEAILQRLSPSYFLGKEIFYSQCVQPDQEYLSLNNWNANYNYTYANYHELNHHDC
The procedure, abridged:
as §1

The next test deals with ELF4 (Homo sapiens, UniProt Q99607 1-663). The procedure, abridged: as §1
Chain of ELF4 (Q99607 whole entry): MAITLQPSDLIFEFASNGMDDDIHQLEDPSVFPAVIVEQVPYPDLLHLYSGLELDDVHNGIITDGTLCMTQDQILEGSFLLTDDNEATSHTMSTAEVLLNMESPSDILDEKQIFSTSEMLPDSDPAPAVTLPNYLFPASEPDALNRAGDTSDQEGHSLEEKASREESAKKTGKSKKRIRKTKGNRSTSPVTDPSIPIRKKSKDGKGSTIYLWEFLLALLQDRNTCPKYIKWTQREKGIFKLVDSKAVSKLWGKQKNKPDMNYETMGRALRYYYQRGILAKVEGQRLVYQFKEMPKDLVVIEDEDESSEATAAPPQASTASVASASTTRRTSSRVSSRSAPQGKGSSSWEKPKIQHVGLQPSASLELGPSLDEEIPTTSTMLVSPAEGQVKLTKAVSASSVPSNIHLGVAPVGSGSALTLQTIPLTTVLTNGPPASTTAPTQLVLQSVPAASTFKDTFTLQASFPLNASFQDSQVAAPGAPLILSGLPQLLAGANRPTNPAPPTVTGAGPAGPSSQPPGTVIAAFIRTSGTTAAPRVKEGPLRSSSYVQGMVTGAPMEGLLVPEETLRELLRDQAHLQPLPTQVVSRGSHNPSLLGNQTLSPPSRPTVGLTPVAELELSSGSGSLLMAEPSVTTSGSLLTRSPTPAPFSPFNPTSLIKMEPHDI
The target of a further test is T9, ELK4 (Homo sapiens, UniProt P28324-2 1-405).
T9 sequence: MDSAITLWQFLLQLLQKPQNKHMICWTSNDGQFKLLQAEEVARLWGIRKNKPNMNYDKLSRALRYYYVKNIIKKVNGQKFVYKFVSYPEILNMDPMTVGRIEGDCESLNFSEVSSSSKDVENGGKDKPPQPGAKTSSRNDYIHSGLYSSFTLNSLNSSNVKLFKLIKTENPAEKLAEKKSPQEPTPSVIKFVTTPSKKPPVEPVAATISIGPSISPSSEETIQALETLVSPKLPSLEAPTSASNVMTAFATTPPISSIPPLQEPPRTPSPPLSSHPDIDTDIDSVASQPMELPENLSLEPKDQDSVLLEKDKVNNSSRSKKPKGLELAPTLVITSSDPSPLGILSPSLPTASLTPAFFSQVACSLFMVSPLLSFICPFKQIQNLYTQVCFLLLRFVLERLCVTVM
The procedure, abridged: as §1

Another test has as its target T10, ETV2 (Homo sapiens, UniProt O00321 1-342).
T10 sequence: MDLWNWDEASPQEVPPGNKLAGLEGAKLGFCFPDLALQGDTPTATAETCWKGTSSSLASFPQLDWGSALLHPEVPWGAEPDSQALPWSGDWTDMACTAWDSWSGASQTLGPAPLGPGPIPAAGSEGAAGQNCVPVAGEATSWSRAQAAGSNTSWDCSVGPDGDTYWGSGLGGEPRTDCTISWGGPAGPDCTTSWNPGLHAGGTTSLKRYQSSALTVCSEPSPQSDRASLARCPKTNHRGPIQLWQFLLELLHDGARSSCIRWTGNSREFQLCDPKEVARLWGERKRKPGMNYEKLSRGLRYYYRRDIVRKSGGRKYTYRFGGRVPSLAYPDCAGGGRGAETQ
The procedure, abridged:
as §1

The target in the next test is T11, ELF3 (Homo sapiens, UniProt P78545 1-371).
T11 sequence: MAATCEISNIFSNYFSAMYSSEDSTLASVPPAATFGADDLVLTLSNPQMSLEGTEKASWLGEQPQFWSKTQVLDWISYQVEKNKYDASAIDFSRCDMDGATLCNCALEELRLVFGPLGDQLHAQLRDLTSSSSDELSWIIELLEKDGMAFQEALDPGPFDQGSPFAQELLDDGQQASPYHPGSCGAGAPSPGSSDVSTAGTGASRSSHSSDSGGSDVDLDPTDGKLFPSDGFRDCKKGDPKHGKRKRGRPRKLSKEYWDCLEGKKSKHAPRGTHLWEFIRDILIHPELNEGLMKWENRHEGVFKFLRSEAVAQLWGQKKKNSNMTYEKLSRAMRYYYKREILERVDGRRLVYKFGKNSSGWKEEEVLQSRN
The essentials: as §1

The target of the next test is ETV1 (Homo sapiens, UniProt P50549 1-477). The procedure, abridged:
as §1

Chain of ELF1 (P32519 whole entry): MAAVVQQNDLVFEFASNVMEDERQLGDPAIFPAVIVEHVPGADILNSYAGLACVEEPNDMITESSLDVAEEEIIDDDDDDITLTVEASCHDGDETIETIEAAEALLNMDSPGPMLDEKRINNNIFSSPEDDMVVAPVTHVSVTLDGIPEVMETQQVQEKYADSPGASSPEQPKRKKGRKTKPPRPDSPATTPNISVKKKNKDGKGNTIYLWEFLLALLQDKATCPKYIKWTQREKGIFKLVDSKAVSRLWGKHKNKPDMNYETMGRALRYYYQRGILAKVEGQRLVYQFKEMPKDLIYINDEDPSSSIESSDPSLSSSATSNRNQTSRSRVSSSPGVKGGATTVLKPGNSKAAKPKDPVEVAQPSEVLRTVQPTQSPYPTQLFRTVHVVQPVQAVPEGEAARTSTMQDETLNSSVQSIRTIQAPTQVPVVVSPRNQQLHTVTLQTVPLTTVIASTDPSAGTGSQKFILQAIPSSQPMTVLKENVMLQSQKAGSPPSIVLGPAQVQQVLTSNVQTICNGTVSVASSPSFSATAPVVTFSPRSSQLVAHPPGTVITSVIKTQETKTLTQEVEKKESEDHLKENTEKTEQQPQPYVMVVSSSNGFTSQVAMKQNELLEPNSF
Chain of ETV1 (P50549 whole entry): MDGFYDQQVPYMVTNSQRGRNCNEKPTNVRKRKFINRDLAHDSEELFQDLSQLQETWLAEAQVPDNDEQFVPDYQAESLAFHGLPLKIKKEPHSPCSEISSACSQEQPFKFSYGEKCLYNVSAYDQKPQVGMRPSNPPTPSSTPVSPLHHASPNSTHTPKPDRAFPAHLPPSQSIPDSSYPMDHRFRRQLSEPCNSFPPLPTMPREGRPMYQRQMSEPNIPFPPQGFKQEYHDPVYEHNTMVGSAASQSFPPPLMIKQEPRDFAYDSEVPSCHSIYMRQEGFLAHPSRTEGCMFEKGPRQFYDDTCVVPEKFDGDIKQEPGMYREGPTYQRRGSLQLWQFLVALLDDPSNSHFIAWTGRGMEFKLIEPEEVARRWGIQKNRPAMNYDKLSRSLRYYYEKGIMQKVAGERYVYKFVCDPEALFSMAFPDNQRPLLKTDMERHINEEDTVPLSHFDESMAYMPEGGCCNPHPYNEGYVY
Chain of ETV5 (P41161 whole entry): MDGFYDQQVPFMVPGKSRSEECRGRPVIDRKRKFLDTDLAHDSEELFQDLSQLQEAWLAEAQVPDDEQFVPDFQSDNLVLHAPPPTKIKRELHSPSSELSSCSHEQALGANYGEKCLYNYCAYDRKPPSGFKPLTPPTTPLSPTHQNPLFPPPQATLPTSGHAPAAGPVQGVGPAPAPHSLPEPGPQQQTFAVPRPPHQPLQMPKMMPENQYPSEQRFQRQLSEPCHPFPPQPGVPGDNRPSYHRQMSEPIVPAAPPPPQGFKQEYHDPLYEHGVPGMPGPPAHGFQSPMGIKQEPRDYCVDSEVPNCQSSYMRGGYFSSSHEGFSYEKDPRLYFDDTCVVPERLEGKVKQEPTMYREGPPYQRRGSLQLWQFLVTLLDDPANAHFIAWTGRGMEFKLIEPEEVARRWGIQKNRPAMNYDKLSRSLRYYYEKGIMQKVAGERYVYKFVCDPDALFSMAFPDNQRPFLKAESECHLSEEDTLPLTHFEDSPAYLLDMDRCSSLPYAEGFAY

In the case of CGGAAA, the binding signal with FLI1 is 1.89 fold enrichment (6-mer frequency, TF over GST control); with ELK1, 2.13 fold enrichment (6-mer frequency, TF over GST control); with GABPA it was 1.88 fold enrichment (6-mer frequency, TF over GST control); with ERG it was 2.63 fold enrichment (6-mer frequency, TF over GST control); with ELF1, 1.87 fold enrichment (6-mer frequency, TF over GST control); in the test with EHF, 2.31 fold enrichment (6-mer frequency, TF over GST control). Also, the binding signal with SPI1 was 1.89 fold enrichment (6-mer frequency, TF over GST control); with SPIB, 2.22 fold enrichment (6-mer frequency, TF over GST control); with ELK3, 2.28 fold enrichment (6-mer frequency, TF over GST control); with FEV, 3.21 fold enrichment (6-mer frequency, TF over GST control); with ETV5, 2.32 fold enrichment (6-mer frequency, TF over GST control); with SPIC, 1.94 fold enrichment (6-mer frequency, TF over GST control). Moreover, the binding signal was 1.84 fold enrichment (6-mer frequency, TF over GST control) in the test with ELF4; 1.55 fold enrichment (6-mer frequency, TF over GST control) in the test with ELK4; 2 fold enrichment (6-mer frequency, TF over GST control) in the test with ETV2; 2.13 fold enrichment (6-mer frequency, TF over GST control) in the test with ELF3; 2.17 fold enrichment (6-mer frequency, TF over GST control) with ETV1.
